Reference: PubChem BioAssay (NCI)
This is part of a sample that, as a whole, favours compounds with a hit. Of some 83,000 tested, about 20% had one in any assay.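 Assay: single dose, 48 h. Readout: percent growth (0 = no net growth; negative = cell death). Active: <10.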 Activity calls are given as the source filed them.

These compounds were tested on SK-MEL-2 melanoma (assay: NCI-60 one-dose screen, 48 h (100 = growth as untreated, 0 = no growth, -100 = all killed)). Details: 10 µM.
Procedure: Growth inhibition of the SK-MEL-2 human tumor cell line is measured as a screen for anti-cancer activity. Cells are grown in 96 well plates and exposed to the test compound for 48 hours. Compounds are tested at a single concentration, which is 10^-5 M for most compounds. The reported endpoint is percent growth (GI% or GIPRCNT), where numbers from 0 - 100% represent growth inhibition, and numbers from -100% - 0 represent cell death. For example, a value of 40 represents 60% growth inhibition. A value of 0 means no net growth occurred over the course of the experiment. A value of -40 indicates 40% of cells at the beginning of the experiment died by the end of the experiment. A value of -100 means all cells are dead at the end of the experiment.
NCI-60 Human Tumor Cell Lines Screen was performed using the standard one-dose NCI protocol, which is described in more detail at https://dtp.cancer.gov/discovery_development/nci-60/default.htm.
Compounds with GIPRCNT values below 10 were considered active. Activity score was based on GIPRCNT using the following formula: […]
Score is 0 for GIPRCNT values of 100 or above, 50 for GIPRCNT values of 0, and 100 for GIPRCNT values of -100.

| SMILES | growth |
| --- | --- |
| O=C(O)CCCCCCCCCCN1C(=O)/C(=C/c2cnc(-c3ccccc3)s2)SC1=S | 93.2% (inactive) |
| COc1ccc(C=CC(=O)c2ccc(-n3c(C)nc4c(cnn4-c4ccccc4)c3=O)cc2)cc1 | 70.6% (inactive) |
| CS(=O)(=O)Nc1ccc(-c2ccc3c(c2)ncn3-c2ccc(NC(=O)Nc3ccc(Br)cc3)cc2)cc1 | -52.1% (active) |
| CN1CCc2c(sc3ncnc(N/N=C/c4ccc5ccccc5c4)c23)C1 | 103% (inactive) |
| O=C(CSc1ccc(-c2ccc(Cl)cc2)nn1)Nc1ccc(Cl)c(C(F)(F)F)c1 | 59.7% (inactive) |
| Clc1cccc(N/N=C/c2c[nH]c3ccccc23)n1 | 73.3% (inactive) |
| O=C(c1ccc(O)cc1)C1[C@H](c2ccccc2Br)[C@@H](c2ccccc2)NC12C(=O)Nc1ccc(Br)cc12 (stereo not given in full) | 38.1% (inactive) |
| COc1cccc(-c2nn(-c3ccccc3)cc2-c2ccnc(NCCCNC(=O)Nc3ccc(F)cc3)c2)c1 | -40.6% (active) |
| CCCCCCCCCCCCCCCCCCCC(=O)NCCc1c[nH]c2ccc(O)cc12 | 107% (inactive) |
| COc1ccc(C(=O)/C=C/c2cc(C(F)(F)F)cc(C(F)(F)F)c2)cc1S(N)(=O)=O | -73.8% (active) |
| CC1=N/C(=C\c2ccc(N(C)C)cc2)C(=O)N1CCc1ccc(S(N)(=O)=O)cc1 | 97.9% (inactive) |
| CC(=O)NCC1=C(C)C=C2C(=O)[C@](C)(O)C3(CC3)C(C)=C21 | -74.7% (active) |
| Nc1nc(Nc2ccccc2)nn1Cc1c(Cl)cccc1Cl | 49.2% (inactive) |
| N#Cc1ccc(-c2nn(-c3ccc(C(=O)O)cc3)cc2CNc2ccc(Cl)cc2)cc1 | 96.2% (inactive) |
| O=C(NCCCCC(c1ccc(F)cc1)c1ccc(F)cc1)NCCCc1cccnc1 | -1.41% (active) |
| COc1ccc(-c2cc(C(=O)N=Nc3c(O)[nH]c4ccccc34)c3ccccc3n2)cc1 | 64.9% (inactive) |
| O=c1[nH]c2ccccc2cc1CSc1ccc(Nc2nccc(-c3ccc(C(F)(F)F)cc3)n2)cc1 | 85.4% (inactive) |
| O=C(Nc1ccc(Cl)c(C(F)(F)F)c1)c1cncc(C#Cc2cnc3ccc(N4CCOCC4)nn23)c1 | -33.8% (active) |
| CCOC(=O)C1=C(N)N(c2ccccc2)C2=C(C(=O)CC(C)(C)C2)C1c1ccccc1OC (stereo not given) | 109% (inactive) |
| O=C(CS(=O)(=O)c1oc(-c2ccc(Cl)cc2)nc1S(=O)(=O)c1ccc(Cl)cc1)N1CCOCC1 | 83.9% (inactive) |

| SMILES | growth |
| --- | --- |
| COC(=O)C(Cc1ccc(O)c(O)c1)NC(=O)C(CSC/C=C(\C)CCCC(C)CCCC(C)CCCC(C)C)NC(C)=O (stereo not given) | 74.5% (inactive) |
| Cc1ccc(-c2nc(Nc3ccc(S(N)(=O)=O)cc3)c3ccccc3n2)cc1 | 99.9% (inactive) |
| COC[C@@H](CC(C)C)N=C1NC(=O)/C(=C/c2ccc3ncsc3c2)N1 | -70.7% (active) |
| CC(C)NC(=O)c1cc(-c2ccc(NC(=O)Nc3ccc(N4CCN(C)CC4)c(C(F)(F)F)c3)cc2)nc2cccnc12 | -81.9% (active) |
| C=C1CCC2C3(C)COC(c4c(F)cccc4F)OC3CCC2(C)C1CC(O)C1=CCOC1=O (stereo not given) | 52.4% (inactive) |
| CN1CCc2c(sc3ncnc(N/N=C/c4cn(-c5ccccc5)nc4-c4ccc(Cl)cc4)c23)C1 | 36.3% (inactive) |
| CC(=O)c1cc(C(=O)N2c3ccccc3Sc3ccccc32)n2ccc(C)cc12 | 72.5% (inactive) |
| Nc1cccnc1/C=N/NC(=S)NCCNC(=O)c1ccc(-n2nc(-c3ccccc3O)nc2-c2ccccc2O)cc1 | -4.94% (active) |
| O=S(=O)(Nc1ncccn1)c1ccc(-n2c(-c3ccccc3)nc(-c3ccccc3)c2-c2ccccc2)cc1 | 106% (inactive) |
| O=c1[nH]c2ccccc2cc1CSc1ccc(Nc2nccc(-c3ccc4ccccc4c3)n2)cc1 | 96.5% (inactive) |
| Brc1ccc(/C=N/Nc2ncnc3sc4c(c23)CCN(Cc2ccccc2)C4)cc1 | 112% (inactive) |
| Cc1noc2c(Cc3ccccc3)nn(CC(=O)N/N=C/c3ccc(Cl)cc3)c(=O)c12 | 94.3% (inactive) |
| CC(=O)Nc1ccc(-c2cn(-c3cccc(C(=O)Nc4ccc(Cl)c(C(F)(F)F)c4)c3)nn2)cn1 | -38.3% (active) |
| CC(=O)OC[C@@]1(C)C2CC[C@]3(C)C(CC=C4C5CC(C)(C)CC[C@]5(C(=O)Nc5ccccc5)CC[C@]43C)[C@@]2(C)C[C@@H](OC(C)=O)[C@@H]1OC(C)=O (stereo not given in full) | 35.4% (inactive) |
| C#Cc1ccc(S(=O)(=O)Nc2cccc(-c3csc(NC(C)=O)n3)c2)cc1 | 81.5% (inactive) |
| O=C(c1ccc(O)cc1)C1[C@H](c2ccccc2Br)[C@@H](c2ccccc2)NC12C(=O)Nc1ccc(Cl)cc12 (stereo not given in full) | -72.9% (active) |
| Cc1ccc(/C=C/C(=O)c2ccc(S(=O)(=O)NCCNc3nc(Nc4ccc(F)cc4)nc(N(C)C)n3)cc2)cc1 | 84.5% (inactive) |
| CCOC(=O)C1=C(N)N(c2ccc(C)cc2)C2=C(C(=O)CC(C)(C)C2)C1c1ccccc1OC (stereo not given) | 110% (inactive) |
| O=S(=O)(c1ccc(Cl)cc1)c1nc(-c2ccccc2)oc1S(=O)(=O)c1ccc(Cl)cc1 | 96.7% (inactive) |
| COC(=O)C[C@](O)(CCCC(C)(C)O)C(=O)O[C@H]1C(OC)=C[C@@]23CCC(=O)N2CCc2cc4c(cc2[C@@H]13)OCO4 | 110% (inactive) |
